In article PMC11006913:
Numbering of substitutions follows the chain as printed.

Experiments:
Test in all cases: PBM; 200 nM protein, PBS
Conditions in all cases: dsDNA, one strand shown
[1] = target: NKX2-5 (Homo sapiens, UniProt P52952 125-210, R139K)
[2] = target: T1, NKX2-4 (Homo sapiens, UniProt Q9H2Z4 175-261, P217L)
T1 sequence: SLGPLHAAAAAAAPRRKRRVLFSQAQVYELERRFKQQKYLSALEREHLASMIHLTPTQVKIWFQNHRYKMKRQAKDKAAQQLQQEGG

[3] = target: T2, NKX2-4 (Homo sapiens, UniProt Q9H2Z4 175-261, T231S)
T2 sequence: T1 sequence with L43P, T57S

[4] = target: T3, NKX2-4 (Homo sapiens, UniProt Q9H2Z4 175-261)
T3 sequence: T1 sequence with L43P

[5] = target: T4, NKX2-6 (Homo sapiens, UniProt A6NCS4 118-204, R150C)
T4 sequence: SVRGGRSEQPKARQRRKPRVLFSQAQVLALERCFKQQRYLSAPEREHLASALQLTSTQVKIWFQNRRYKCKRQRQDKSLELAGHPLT

[6] = target: T5, NKX2-6 (Homo sapiens, UniProt A6NCS4 118-204)
T5 sequence: T4 sequence with C33R

[7] = target: T6, NKX2-4 (Homo sapiens, UniProt Q9H2Z4 175-261, R246Q)
T6 sequence: T1 sequence with L43P, R72Q

[8] = target: T7, NKX2-6 (Homo sapiens, UniProt A6NCS4 118-204, F151L)
T7 sequence: T4 sequence with C33R, F34L

[9] = target: NKX3-2 (Homo sapiens, UniProt P78367 192-278, P234S)
Sequence of NKX3-2 (Homo sapiens, UniProt P78367 192-278, P234S) (P78367 192-278 P234S): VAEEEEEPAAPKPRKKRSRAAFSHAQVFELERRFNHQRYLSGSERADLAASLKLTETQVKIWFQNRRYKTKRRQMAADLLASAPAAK

[10] = target: NKX2-5 (Homo sapiens, UniProt P52952 125-210)
Sequence of NKX2-5 (Homo sapiens, UniProt P52952 125-210) (P52952 125-210): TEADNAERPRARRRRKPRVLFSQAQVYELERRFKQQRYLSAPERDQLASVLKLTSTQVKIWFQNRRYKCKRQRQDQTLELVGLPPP

[11] = target: NKX3-2 (Homo sapiens, UniProt P78367 192-278)
Sequence of NKX3-2 (Homo sapiens, UniProt P78367 192-278) (P78367 192-278): as the sequence (P78367 192-278 P234S) above, with S43P counted along it

Sequence of NKX2-5 (Homo sapiens, UniProt P52952 125-210, R139K) (P52952 125-210 R139K): as the sequence (P52952 125-210) above, with R15K counted along it

Row | Sequence | binding signal [1] | binding signal [2] | binding signal [3] | binding signal [4] | binding signal [5] | binding signal [6] | binding signal [7] | binding signal [8] | binding signal [9] | binding signal [10] | binding signal [11]
1 | AAGTACCC | 12.4 upbm affinity estimate (log intensity, higher = more binding, comparable within an allelic series) | 12.4 upbm affinity estimate (log intensity, higher = more binding, comparable within an allelic series) | 12.9 upbm affinity estimate (log intensity, higher = more binding, comparable within an allelic series) | 12.3 upbm affinity estimate (log intensity, higher = more binding, comparable within an allelic series) | 11.7 upbm affinity estimate (log intensity, higher = more binding, comparable within an allelic series) | 13.4 upbm affinity estimate (log intensity, higher = more binding, comparable within an allelic series) | 12.9 upbm affinity estimate (log intensity, higher = more binding, comparable within an allelic series) | 10.5 upbm affinity estimate (log intensity, higher = more binding, comparable within an allelic series) | 12.8 upbm affinity estimate (log intensity, higher = more binding, comparable within an allelic series) | 12.2 upbm affinity estimate (log intensity, higher = more binding, comparable within an allelic series) | 12.8 upbm affinity estimate (log intensity, higher = more binding, comparable within an allelic series)
2 | CACTTAAG | 13.2 upbm affinity estimate (log intensity, higher = more binding, comparable within an allelic series) | 12.7 upbm affinity estimate (log intensity, higher = more binding, comparable within an allelic series) | 13 upbm affinity estimate (log intensity, higher = more binding, comparable within an allelic series) | 12.5 upbm affinity estimate (log intensity, higher = more binding, comparable within an allelic series) | 12.2 upbm affinity estimate (log intensity, higher = more binding, comparable within an allelic series) | 14 upbm affinity estimate (log intensity, higher = more binding, comparable within an allelic series) | 13.2 upbm affinity estimate (log intensity, higher = more binding, comparable within an allelic series) | 11.5 upbm affinity estimate (log intensity, higher = more binding, comparable within an allelic series) | 13 upbm affinity estimate (log intensity, higher = more binding, comparable within an allelic series) | 13.1 upbm affinity estimate (log intensity, higher = more binding, comparable within an allelic series) | 13.1 upbm affinity estimate (log intensity, higher = more binding, comparable within an allelic series)
3 | AAGTGGAG | 12.2 upbm affinity estimate (log intensity, higher = more binding, comparable within an allelic series) | 12.4 upbm affinity estimate (log intensity, higher = more binding, comparable within an allelic series) | 12.7 upbm affinity estimate (log intensity, higher = more binding, comparable within an allelic series) | 12.3 upbm affinity estimate (log intensity, higher = more binding, comparable within an allelic series) | 11.7 upbm affinity estimate (log intensity, higher = more binding, comparable within an allelic series) | 13.3 upbm affinity estimate (log intensity, higher = more binding, comparable within an allelic series) | 12.8 upbm affinity estimate (log intensity, higher = more binding, comparable within an allelic series) | 10.6 upbm affinity estimate (log intensity, higher = more binding, comparable within an allelic series) | 12.7 upbm affinity estimate (log intensity, higher = more binding, comparable within an allelic series) | 12.2 upbm affinity estimate (log intensity, higher = more binding, comparable within an allelic series) | 12.8 upbm affinity estimate (log intensity, higher = more binding, comparable within an allelic series)
4 | TAAGTGGA | 13.2 upbm affinity estimate (log intensity, higher = more binding, comparable within an allelic series) | 12.8 upbm affinity estimate (log intensity, higher = more binding, comparable within an allelic series) | 13.2 upbm affinity estimate (log intensity, higher = more binding, comparable within an allelic series) | 12.6 upbm affinity estimate (log intensity, higher = more binding, comparable within an allelic series) | 12.3 upbm affinity estimate (log intensity, higher = more binding, comparable within an allelic series) | 13.9 upbm affinity estimate (log intensity, higher = more binding, comparable within an allelic series) | 13.3 upbm affinity estimate (log intensity, higher = more binding, comparable within an allelic series) | 11.3 upbm affinity estimate (log intensity, higher = more binding, comparable within an allelic series) | 13.2 upbm affinity estimate (log intensity, higher = more binding, comparable within an allelic series) | 13.1 upbm affinity estimate (log intensity, higher = more binding, comparable within an allelic series) | 13.3 upbm affinity estimate (log intensity, higher = more binding, comparable within an allelic series)
5 | AAGTGGTA | 12.5 upbm affinity estimate (log intensity, higher = more binding, comparable within an allelic series) | 12.4 upbm affinity estimate (log intensity, higher = more binding, comparable within an allelic series) | 12.9 upbm affinity estimate (log intensity, higher = more binding, comparable within an allelic series) | 12.3 upbm affinity estimate (log intensity, higher = more binding, comparable within an allelic series) | 11.9 upbm affinity estimate (log intensity, higher = more binding, comparable within an allelic series) | 13.4 upbm affinity estimate (log intensity, higher = more binding, comparable within an allelic series) | 12.9 upbm affinity estimate (log intensity, higher = more binding, comparable within an allelic series) | 10.7 upbm affinity estimate (log intensity, higher = more binding, comparable within an allelic series) | 12.8 upbm affinity estimate (log intensity, higher = more binding, comparable within an allelic series) | 12.5 upbm affinity estimate (log intensity, higher = more binding, comparable within an allelic series) | 12.9 upbm affinity estimate (log intensity, higher = more binding, comparable within an allelic series)
